Test results as given in PubChem BioAssay.
The source made the active and inactive calls.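 Rule for the calls: active = normalized viability below 100% at a tested concentration; inactive = the rest.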

Assay: drug combination growth inhibition, ovarian cancer – cell-based, oncology-focused library, rucaparib conditional, profiling panel (AID 1508598)
Conditions: patient-derived ovarian cancer cells, CellTiter-Glo viability, 144 h, active compounds read low
[1] = at 0.000305 µM, OCI-C5x cells, with rucaparib 10 µM, 100% = cells with rucaparib alone
[2] = at 0.000305 µM, OCI-C5x cells, without rucaparib
[3] = at 0.000305 µM, OCI-P5x cells, with rucaparib 20 µM, 100% = cells with rucaparib alone
[4] = at 0.000305 µM, OCI-P5x cells, without rucaparib
[5] = at 0.00122 µM, OCI-C5x cells, with rucaparib 10 µM, 100% = cells with rucaparib alone
[6] = at 0.00122 µM, OCI-C5x cells, without rucaparib
[7] = at 0.00122 µM, OCI-P5x cells, with rucaparib 20 µM, 100% = cells with rucaparib alone
[8] = at 0.00122 µM, OCI-P5x cells, without rucaparib
[9] = at 0.00488 µM, OCI-C5x cells, with rucaparib 10 µM, 100% = cells with rucaparib alone
[10] = at 0.00488 µM, OCI-C5x cells, without rucaparib
[11] = at 0.00488 µM, OCI-P5x cells, with rucaparib 20 µM, 100% = cells with rucaparib alone
[12] = at 0.00488 µM, OCI-P5x cells, without rucaparib
[13] = at 0.0195 µM, OCI-C5x cells, with rucaparib 10 µM, 100% = cells with rucaparib alone
[14] = at 0.0195 µM, OCI-C5x cells, without rucaparib
[15] = at 0.0195 µM, OCI-P5x cells, with rucaparib 20 µM, 100% = cells with rucaparib alone
[16] = at 0.0195 µM, OCI-P5x cells, without rucaparib
[17] = at 0.0781 µM, OCI-C5x cells, with rucaparib 10 µM, 100% = cells with rucaparib alone
[18] = at 0.0781 µM, OCI-C5x cells, without rucaparib
[19] = at 0.0781 µM, OCI-P5x cells, with rucaparib 20 µM, 100% = cells with rucaparib alone
[20] = at 0.0781 µM, OCI-P5x cells, without rucaparib
[21] = at 0.313 µM, OCI-C5x cells, with rucaparib 10 µM, 100% = cells with rucaparib alone
[22] = at 0.313 µM, OCI-C5x cells, without rucaparib
[23] = at 0.313 µM, OCI-P5x cells, with rucaparib 20 µM, 100% = cells with rucaparib alone
[24] = at 0.313 µM, OCI-P5x cells, without rucaparib
[25] = at 1.25 µM, OCI-C5x cells, with rucaparib 10 µM, 100% = cells with rucaparib alone
[26] = at 1.25 µM, OCI-C5x cells, without rucaparib
[27] = at 1.25 µM, OCI-P5x cells, with rucaparib 20 µM, 100% = cells with rucaparib alone
[28] = at 1.25 µM, OCI-P5x cells, without rucaparib
[29] = at 5 µM, OCI-C5x cells, with rucaparib 10 µM, 100% = cells with rucaparib alone
[30] = at 5 µM, OCI-C5x cells, without rucaparib
[31] = at 5 µM, OCI-P5x cells, with rucaparib 20 µM, 100% = cells with rucaparib alone
[32] = at 5 µM, OCI-P5x cells, without rucaparib

Measured: viability

CO[C@H]1/C=C\C=C(\C)C(=O)NC2=CC(=O)C(NCCN(C)C)=C(C[C@@H](C)C[C@H](OC)[C@H](O)[C@@H](C)/C=C(\C)[C@@H]1OC(N)=O)C2=O
active: [14] 82.9% | [15] 50.4% | [16] 17.3% | [17] 91.8% | [18] 27.4% | [19] 17.4% | [20] 9.22% | [21] 26.5% | [22] 10.1% | [23] 7.13% | [24] 5.68% | [25] 7.91% | [26] 4.98% | [27] 6.01% | [28] 3.54% | [29] 8.19% | [30] 4.12% | [31] 4.71% | [32] 2.66%
inactive: [1] 108% | [2] 108% | [3] 120% | [4] 116% | [5] 109% | [6] 109% | [7] 114% | [8] 114% | [9] 107% | [10] 107% | [11] 117% | [12] 117% | [13] 118%

C[C@@H]1C[C@H]2[C@@H]3CCC4=CC(=O)C=C[C@]4(C)[C@]3(F)[C@H](O)C[C@]2(C)[C@]1(O)C(=O)CO
inactive: [1] 111% | [2] 118% | [3] 107% | [4] 121% | [5] 117% | [6] 125% | [7] 110% | [8] 123% | [9] 102% | [10] 116% | [11] 112% | [12] 115% | [13] 111% | [14] 117% | [15] 108% | [16] 114% | [17] 108% | [18] 107% | [19] 100% | [20] 110% | [21] 111% | [22] 109% | [23] 104% | [24] 108% | [25] 109% | [26] 116% | [28] 101% | [29] 117% | [30] 108% | [32] 101%
active: [27] 95.5% | [31] 90.8%

O=c1[nH]c(=O)n([C@@H]2C[C@H](O)[C@@H](CO)O2)cc1F
active: [3] 67.7% | [4] 24.9% | [7] 65.1% | [8] 15.4% | [12] 98.1% | [13] 98.9% | [16] 100% | [24] 98.4% | [27] 89.4% | [28] 85.9% | [31] 72.1% | [32] 49.4%
inactive: [1] 115% | [2] 119% | [5] 111% | [6] 117% | [9] 106% | [10] 121% | [11] 105% | [14] 111% | [15] 104% | [17] 109% | [18] 120% | [19] 104% | [20] 109% | [21] 109% | [22] 114% | [23] 104% | [25] 117% | [26] 128% | [29] 185% | [30] 183%

COc1cccc(-c2cc(F)ccc2[C@H]2Cc3nc(N)nc(C)c3C(=O)N2)n1
active: [11] 53.5% | [12] 34.2% | [13] 93.9% | [14] 41.2% | [15] 16.9% | [16] 8.17% | [17] 23.6% | [18] 13.1% | [19] 10.3% | [20] 7.46% | [21] 11.3% | [22] 8.63% | [23] 6.73% | [24] 5.16% | [25] 10.2% | [26] 7.01% | [27] 5.14% | [28] 4.54% | [29] 9.37% | [30] 7.01% | [31] 4.5% | [32] 3.25%
inactive: [1] 108% | [2] 122% | [3] 108% | [4] 113% | [5] 117% | [6] 135% | [7] 101% | [8] 112% | [9] 134% | [10] 141%

Nc1nc(F)nc2c1ncn2[C@H]1O[C@H](CO)[C@@H](O)[C@@H]1O
active: [15] 97.4% | [21] 89.3% | [23] 99% | [25] 80.7% | [26] 82.4% | [29] 79.6% | [30] 11.9% | [32] 38.5%
inactive: [1] 101% | [2] 120% | [3] 104% | [4] 108% | [5] 106% | [6] 117% | [7] 103% | [8] 107% | [9] 112% | [10] 120% | [11] 102% | [12] 112% | [13] 109% | [14] 116% | [16] 113% | [17] 106% | [18] 111% | [19] 110% | [20] 113% | [22] 112% | [24] 112% | [27] 110% | [28] 107% | [31] 106%

N[C@@H]1CCCN(c2c(/C=C3\SC(=O)NC3=O)cccc2-c2ccccc2)C1
inactive: [1] 108% | [2] 122% | [4] 112% | [5] 116% | [6] 121% | [8] 111% | [9] 119% | [10] 119% | [11] 103% | [12] 108% | [13] 105% | [14] 108% | [16] 111% | [17] 108% | [18] 115% | [19] 101% | [20] 109% | [21] 105% | [24] 106% | [26] 103% | [28] 106% | [29] 115% | [30] 119%
active: [3] 96.6% | [7] 98.1% | [15] 96.9% | [22] 99.1% | [23] 91.3% | [25] 93.8% | [27] 91.3% | [31] 74.6% | [32] 97.5%

CCC1=CC2CN(C1)Cc1c([nH]c3ccccc13)[C@@](C(=O)OC)(c1cc3c(cc1OC)N(C)[C@H]1[C@@](O)(C(=O)OC)[C@H](OC(C)=O)[C@]4(CC)C=CCN5CC[C@@]31[C@H]54)C2 (stereo partly specified)
active: [3] 1.99% | [4] 2.91% | [5] 94.4% | [6] 70.1% | [7] 1.29% | [8] 1.02% | [9] 50.6% | [10] 43.8% | [11] 52.9% | [12] 20.3% | [13] 39.2% | [14] 33.7% | [15] 50.5% | [16] 16.3% | [17] 40.3% | [18] 22.9% | [19] 49.1% | [20] 13.6% | [21] 33.8% | [22] 23.8% | [23] 46.6% | [24] 12.6% | [25] 39.7% | [26] 21.7% | [27] 45.2% | [28] 11.4% | [29] 36.1% | [30] 22.2% | [31] 41.7% | [32] 8.33%
inactive: [1] 110% | [2] 106%

C=C1/C(=C/C=C2\CCC[C@@]3(C)[C@H]2CC[C@H]3[C@H](C)/C=C/[C@@H](C)C(C)C)C[C@H](O)C[C@@H]1O
active: [1] 99.9% | [2] 95% | [5] 97.2% | [6] 100% | [8] 99.9% | [9] 94% | [17] 97.1% | [21] 96.7% | [22] 96.6% | [27] 98.4%
inactive: [3] 101% | [4] 100% | [7] 105% | [10] 104% | [11] 105% | [12] 102% | [13] 103% | [14] 100% | [15] 102% | [16] 102% | [18] 100% | [19] 105% | [20] 101% | [23] 107% | [24] 104% | [25] 101% | [26] 102% | [28] 103% | [29] 120% | [30] 111% | [31] 111% | [32] 103%

COc1cc(=C2C=c3ccccc3=N2)[nH]/c1=C\c1[nH]c(C)cc1C
active: [3] 81.8% | [4] 30.2% | [7] 69.4% | [8] 19.5% | [12] 97.2% | [15] 98.9% | [16] 97.5% | [18] 79.1% | [19] 29.2% | [20] 77.3% | [22] 93.7% | [23] 13.2% | [24] 18.4% | [25] 89.4% | [26] 91.7% | [27] 10.1% | [28] 22% | [29] 37.7% | [30] 21.3%
inactive: [1] 118% | [2] 122% | [5] 127% | [6] 124% | [9] 132% | [10] 114% | [11] 105% | [13] 115% | [14] 115% | [17] 110% | [21] 131%
